PostGolgi yeast – growth inhibition of a yeast mutant, post-Golgi transport screen; inhibition, % at 10 µM; post-Golgi transport phenotypic cell assay; hit rate 0.9% among 98,000;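 further: yeast cells grown in 1536-well plates; yeast grown about 18 h at 30C before absorbance read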
Pyk2 oligo antag – Pyk2 (human) oligomerization antagonism; z-score (the deposit names both 25 µM and 10 µM); hit rate 0.83% among 99,000; Q14289; Q293 cells, Pyk2 FERM NanoBiT luminescence; hits give low values;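 active means Z-score of -3 or lower, scaled per plate to the spread of control and sample wells; inactive means z-score above -3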;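 further: negative z-score means lost luminescence so less FERM oligomerization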
Cav3 T inh – blocks human Cav3.2 T-type calcium channel; O95180; Cav3.2-expressing cells, Fluo-4 calcium fluorescence FDSS; hits give low values; B-score at 10 µM; hit rate 4% among 100,000; AID 449739;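 active means single-dose well whose peak fluorescence ratio is a statistical outlier from its plate by either plate-standardised score or position-corrected B-score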
Target sequence (O95180 whole entry, looked up): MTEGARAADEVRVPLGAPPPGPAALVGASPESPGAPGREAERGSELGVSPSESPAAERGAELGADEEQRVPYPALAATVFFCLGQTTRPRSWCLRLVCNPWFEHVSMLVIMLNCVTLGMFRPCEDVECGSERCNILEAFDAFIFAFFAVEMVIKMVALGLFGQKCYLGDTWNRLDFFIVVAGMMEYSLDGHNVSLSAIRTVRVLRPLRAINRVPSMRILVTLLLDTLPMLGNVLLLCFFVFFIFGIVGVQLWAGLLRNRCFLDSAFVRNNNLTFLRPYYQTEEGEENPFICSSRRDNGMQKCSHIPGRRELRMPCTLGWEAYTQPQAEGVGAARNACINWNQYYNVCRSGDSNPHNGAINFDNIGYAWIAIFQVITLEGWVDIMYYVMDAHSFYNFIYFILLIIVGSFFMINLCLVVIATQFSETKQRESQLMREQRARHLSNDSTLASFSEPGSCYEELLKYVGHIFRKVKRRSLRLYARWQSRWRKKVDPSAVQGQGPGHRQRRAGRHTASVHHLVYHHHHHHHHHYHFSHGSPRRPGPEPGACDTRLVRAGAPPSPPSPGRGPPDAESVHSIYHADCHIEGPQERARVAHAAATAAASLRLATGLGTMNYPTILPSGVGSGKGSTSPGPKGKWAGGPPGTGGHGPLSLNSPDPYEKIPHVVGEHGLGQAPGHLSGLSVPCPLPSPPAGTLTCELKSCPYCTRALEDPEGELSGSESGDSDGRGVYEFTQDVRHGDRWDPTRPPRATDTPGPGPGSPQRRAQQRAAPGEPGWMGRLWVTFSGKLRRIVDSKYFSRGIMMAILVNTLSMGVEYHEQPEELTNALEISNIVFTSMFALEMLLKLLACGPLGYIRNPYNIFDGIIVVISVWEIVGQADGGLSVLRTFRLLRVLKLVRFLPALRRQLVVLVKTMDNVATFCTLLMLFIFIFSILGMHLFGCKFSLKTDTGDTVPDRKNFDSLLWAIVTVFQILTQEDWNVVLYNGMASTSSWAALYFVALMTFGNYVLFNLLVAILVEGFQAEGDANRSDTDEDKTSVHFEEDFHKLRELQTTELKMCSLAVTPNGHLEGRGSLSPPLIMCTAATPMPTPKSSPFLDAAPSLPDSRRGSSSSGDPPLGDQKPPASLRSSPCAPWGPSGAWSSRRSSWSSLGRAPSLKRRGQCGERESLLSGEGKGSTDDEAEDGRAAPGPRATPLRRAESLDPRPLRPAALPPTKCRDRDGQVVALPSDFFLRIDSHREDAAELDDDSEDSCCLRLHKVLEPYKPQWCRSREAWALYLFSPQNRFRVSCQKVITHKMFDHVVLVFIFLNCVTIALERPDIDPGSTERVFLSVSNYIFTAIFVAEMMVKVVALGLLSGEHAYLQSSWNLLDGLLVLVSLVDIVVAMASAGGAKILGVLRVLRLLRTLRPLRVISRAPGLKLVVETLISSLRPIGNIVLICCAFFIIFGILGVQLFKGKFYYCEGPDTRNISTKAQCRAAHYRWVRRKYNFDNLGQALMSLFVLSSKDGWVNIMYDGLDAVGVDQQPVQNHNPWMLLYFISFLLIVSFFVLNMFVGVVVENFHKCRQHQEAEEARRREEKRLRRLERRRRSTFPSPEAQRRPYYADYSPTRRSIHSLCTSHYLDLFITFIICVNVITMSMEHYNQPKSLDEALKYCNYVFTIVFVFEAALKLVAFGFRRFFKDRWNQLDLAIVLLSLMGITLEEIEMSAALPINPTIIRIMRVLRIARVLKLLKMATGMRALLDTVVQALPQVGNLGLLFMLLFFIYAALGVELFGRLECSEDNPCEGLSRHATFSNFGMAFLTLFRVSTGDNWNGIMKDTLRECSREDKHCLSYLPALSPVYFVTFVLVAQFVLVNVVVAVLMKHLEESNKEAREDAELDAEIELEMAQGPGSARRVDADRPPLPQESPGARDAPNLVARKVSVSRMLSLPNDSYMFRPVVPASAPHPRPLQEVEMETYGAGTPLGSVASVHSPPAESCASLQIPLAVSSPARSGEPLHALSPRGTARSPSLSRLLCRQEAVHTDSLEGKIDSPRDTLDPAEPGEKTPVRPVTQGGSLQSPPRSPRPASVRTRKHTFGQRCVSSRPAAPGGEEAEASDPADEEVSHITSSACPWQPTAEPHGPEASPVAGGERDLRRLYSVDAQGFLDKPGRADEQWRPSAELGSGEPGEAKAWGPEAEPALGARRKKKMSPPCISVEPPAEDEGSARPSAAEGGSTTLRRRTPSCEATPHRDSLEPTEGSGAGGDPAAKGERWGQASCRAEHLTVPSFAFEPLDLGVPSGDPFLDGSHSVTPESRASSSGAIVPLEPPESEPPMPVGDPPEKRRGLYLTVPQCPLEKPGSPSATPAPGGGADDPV
PostGolgi ctrl – growth of the yeast control strain, post-Golgi counter-screen; efflux-deficient yeast background strain, growth absorbance A615, 16 h; inhibition, % at 10 µM; hit rate 5% among 98,000; AID 738
* = called active by the depositor; . = no result shown. This is a sample that favours compounds with a hit; in the whole collection about 8% have one here. Unless noted, no stated cut-off is given here; in the data, active means inhibition above about 30%; inactive means the rest.

SMILES	PostGolgi yeast	Pyk2 oligo antag	Cav3 T inh	PostGolgi ctrl
Cc1cc(N2CCOCC2)n2nc(C)c(-c3ccccc3)c2n1	-8	0.75	3.8*	17
O=[N+]([O-])/C=C/c1c(OCc2ccccc2)ccc2ccccc12	105*	1.5	-1.5	99*
CCOc1ccc(CC(=O)NNC(=S)Nc2ccccc2)cc1Br	5	0.76	-7.4*	-5
COc1ccc(CNC(=O)c2ccc(S(=O)(=O)N3CCCC3)cc2)cc1OC	1	1.7	.	3
CCCC(=O)Nc1cc(=O)n(C)c(=O)n1C	16	.	.	14
CSc1nc(-c2ccco2)nn1C(=O)c1ccc(Cl)cc1	6	.	.	2
C#CCn1c(S(=O)(=O)Cc2ccc(C)cc2)nc(-c2ccccc2)c1-c1ccccc1	2	-3.4*	-7.8*	8
O=C(CNCCC1=CCCCC1)Nc1ccc(N2CCCCCC2)cc1	-1	-0.28	-5.1*	100*
Cc1noc(C)c1CS(=O)(=O)c1ccc(Br)cc1	-7	1.8	.	-11
O=C(CN1CCN(c2ccc(F)cc2)CC1)N1CCOCC1	0	-0.34	0.75	17
CC(Oc1ccccc1)C(=O)N1CCC2(CC1)Oc1ccc(F)cc1C(=O)C21CC(c2ccc(Cl)cc2)=NO1 (configuration not stated)	.	.	-2.8	.
Cc1c(N2C(=O)c3ccc4c5c(ccc(c35)C2=O)CC4)c(=O)n(-c2ccccc2)n1C	11	0.22	1.4	5
O=C(Oc1ccccc1)c1ccccc1OS(=O)(=O)c1ccccc1	-7	-1.9	-2.5	26
O=C(C1CC1)N1CCN=C1SCc1ccccc1Cl	5	.	-0.28	18
Cc1c(C(=O)NCCSCc2ccc(Cl)cc2Cl)cccc1[N+](=O)[O-]	1	0.17	-1	55*
COc1ccc(C2CC(=O)C3=C(C2)NC(C)=C(C(=O)Nc2ccccc2C)C3c2coc3ccc(C)cc3c2=O)cc1OC (configuration not stated)	98*	0.49	0.42	25
Cc1ccc(C(C(=O)NC2CCCCC2)N(CCC(C)C)C(=O)CNC(=O)c2ccco2)o1 (configuration not stated)	0	-0.52	-4.7*	1
O=C(CCc1ccccc1)NC(=S)Nc1cc(C(F)(F)F)ccc1N1CCOCC1	-2	-1.6	-5.7*	19
CCCCCC(=O)Nc1cccc(C2=NOC3(C2)C[C@H](C(N)=O)N(C(=O)CC)C3)c1 (some centres not stated)	.	.	2	.
CC1=C(C(=O)OC2CCCC2)C(c2ccc(C)o2)C2=C(CC(c3cccs3)CC2=O)N1 (configuration not stated)	4	-1.5	-5.9*	22
CCSc1nnc(NC(=O)c2cnccn2)s1	.	.	1.2	.
COc1ccc(O)c(CN2CCN(C/C=C/c3ccccc3)CC2)c1	42*	0.84	-0.27	34*
Oc1ccc(Oc2ccc3c(C(F)(F)F)cc(C(F)(F)F)nc3n2)cc1	9	-1.3	-6.9*	10
Cc1ccc2nc(NCC(=O)O)nc(-c3ccccc3)c2c1	-3	0.2	-1.7	5
CCOC(=O)CSC1=C(C#N)C(c2ccccc2)C(C(C)=O)=C(C)N1 (configuration not stated)	4	-1.3	-1	6
SMILES	PostGolgi yeast	Pyk2 oligo antag	Cav3 T inh	PostGolgi ctrl
CS(=O)(=O)N1CCC(C(=O)Nc2ccc(Br)cc2F)CC1	-3	1.2	-2.2	9
Cc1nc2scc(-c3ccc(Cl)cc3)c2c(=O)o1	10	0.26	-1.8	21
CC(C)C[C@H](NC(=O)c1nc[nH]c1C(=O)N(C)Cc1ccccc1)C(=O)OC(C)(C)C	.	.	0.0073	.
Cn1c(-c2ccccc2)cc2c3no[n+]([O-])c3ccc21	74*	-1.1	-0.025	94*
Cc1ccccc1S(=O)(=O)Cc1ccc(C(=O)N2CCN(c3cccc(C)c3C)CC2)o1	0	-1.9	-2.1	38*
Cc1cc(N2CCCCC2)nc(NCc2ccccc2)n1	4	0.59	-2	0
Cc1ncc(S(=O)(=O)c2ccc(Cl)cc2)c(-c2ccccc2)n1	3	-1.1	-2.3	12
Cc1ccc(COc2ccc(Br)cc2/C=N/O)cc1	19	-2.2	0.082	44*
CCOC(=O)/C=C/c1ccc2c(c1)S(=O)(=O)N(Cc1ccc(OC)cc1)[C@H]2CC(=O)OCC	.	.	0.32	.
CCOC(=O)c1c(N)sc(C(O)(C(F)(F)F)C(F)(F)F)c1-c1ccc(Cl)cc1	-1	-1.6	-0.57	72*
CCc1nc2oc3ccccc3c(=O)c2c(=O)n1CCOC	0	1.7	0.57	19
O=C(c1cc2ccccc2oc1=O)N1CCN(Cc2ccc3c(c2)OCO3)CC1	8	0.26	.	3
CNC(=O)CSCc1cnn(-c2ccccc2)c1-n1cccc1	21	0.46	1.2	-3
O=C1c2ccccc2C(Nc2ccc(S(=O)(=O)N3CCOCC3)cc2)N1Cc1ccco1 (configuration not stated)	-8	.	2.2	13
COc1cc(NC(=O)CN(c2ccc(C)cc2)S(=O)(=O)c2c(C)n[nH]c2C)cc(OC)c1	-12	-2.6	-1	3
CC(C)(C)n1nnnc1C(c1cccs1)N1CCCc2ccccc21 (configuration not stated)	18	0.29	-5.9*	21
COc1ccc2nc(Nc3nc(C)c(CCC(C)C)c(=O)[nH]3)nc(C)c2c1	-1	-1.3	-5.4*	31*

Compound activity (PubChem BioAssay)
